Several values for one entry are separate records, joined by “and”; a condition that tells them apart may be missing. Identical values can stand only once. Records with an inconclusive call do not appear. Where a call stands in place of a potency, no number is given. Where a structure was tested more than once in an assay, its records may differ in their call. Activity calls are given as the source filed them. Unless noted, calls come from the whole dose curve; as a rule, active = well fitted curve in the direction sought with a large enough effect in the repeat runs; inconclusive = weak or mixed curves; inactive = no such curve, though single readings can be large; an effect the other way counts as inactive or inconclusive.
What was measured:
[1] = qHTS assay to identify small molecule agonists of the hypoxia (HIF-1) signaling pathway - cell viability counter screen (AID 1224844; calls by dose curve; note: nearly all actives have a fitted effect of over 50% in size; note: potency is the fitted concentration of half-maximal effect)
Procedure, shortened: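 Multiplexed with the HRE beta-lactamase assay, this viability read used CellTiter-Glo luminescence (30 min, RT) on HRE-bla ME-180 cells treated 17 hrs with compounds in 0.5% dialyzed FBS medium.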

[2] = qHTS assay to identify small molecule agonists of H2AX (AID 1224845; active = well fitted activation curve with a large enough effect in the signal ratio in the repeat runs, not every such curve was filed as active; the % refers to the signal ratio; note: potency is the fitted concentration of half-maximal effect)
Procedure, shortened: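 Wild-type CHO-K1 cells plated overnight, then exposed 3 hr at 37C to compounds at 15 concentrations (0.76% DMSO). Lysed, then HTRF anti-pH2AX(S139)-cryptate/anti-H2AX-d2 detection after 24 hr at room temperature; emissions 665 and 620 nm.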

[3] = qHTS assay to identify small molecule agonists of the hypoxia (HIF-1) signaling pathway (AID 1224846; active = well fitted activation curve with a large enough effect in the signal ratio in the repeat runs, not every such curve was filed as active; the % refers to the signal ratio)
Procedure, shortened: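 Hypoxia-pathway activation was scored as increased beta-lactamase from an HRE-controlled reporter in ME-180 cells; plated at 2,000 cells per well with 0.5% dialyzed FBS, they were exposed 17 hrs to compounds and then given CCF4-AM.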

[4] = qHTS assay to identify small molecule agonists of H2AX - cell viability counter screen (AID 1224847; calls by dose curve; note: nearly all actives have a fitted effect of over 30% in size; note: potency is the fitted concentration of half-maximal effect)
Procedure, shortened: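 We seed wild-type CHO-K1 cells overnight, treat them for 3 hr at 37C with compounds in 15-concentration series, and quantify remaining viability by CellTiter-Glo luminescence.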

[5] = qHTS RealTime-Glo MT Cell Viability Assay in HepG2 cells - 24 hour (AID 1224867); note: nearly all actives have a fitted effect of over 50% in size; note: potency is the fitted concentration of half-maximal effect
Procedure, shortened: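 Real-time, nonlytic viability: 600 HepG2 cells/well mixed with NanoLuc enzyme plus prosubstrate; 5 h settle, compound (DMSO) added by pintool; luminescence monitored over 40 h at 37 C.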

[6] = qHTS RealTime-Glo MT Cell Viability Assay in HEK293 cells - 32 hour (AID 1224868); note: nearly all actives have a fitted effect of over 50% in size; note: potency is the fitted concentration of half-maximal effect
Procedure, shortened: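 Cells + reagent dispensed (600 cells/well, HEK293) → 5 h at 37 C/5% CO2 → 23 nL compound in DMSO pinned → 40 h at 37 C → luminescence read at 0, 8, 16, 24, 32, 40 h.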

[7] = A CellTox Green Cytotoxicity Assay to monitor cytotoxicity in HEK293 cells - 0 hour (AID 1224869); note: nearly all actives have a fitted effect of over 50% in size; note: potency is the fitted concentration of half-maximal effect
Procedure, shortened: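 Seeding of HEK293 cells together with cytotoxicity dye preceded a 5 h incubation at 37 C/5% CO2. Test compounds in DMSO were then added and fluorescence monitored across 40 h.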

[8] = qHTS RealTime-Glo MT Cell Viability Assay in HepG2 cells - 40 hour (AID 1224870); note: nearly all actives have a fitted effect of over 50% in size; note: potency is the fitted concentration of half-maximal effect
Procedure, shortened: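 HepG2 cells mixed with RealTime-Glo MT reagents (NanoLuc plus cell-permeant prosubstrate) were seeded at 600 cells/well, incubated 5 h at 37 C/5% CO2, then pinned with compounds in DMSO; nonlytic luminescence tracked viability during 40 h treatment.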

[9] = qHTS assay to identify small molecule antagonists of the estrogen related receptor (ERR) signaling pathway from Tox21 library (AID 1224848); note: nearly all actives have a fitted effect of over 50% in size; note: potency is the fitted concentration of half-maximal effect
Procedure, shortened: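 Cells: ERR line, 2,000/well; 6 h preincubation 37 C/5% CO2. Cpd in DMSO via pin tool; 18 h, 37 C. ONE-Glo, 30 min RT, luminescence.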

[10] = qHTS assay to identify small molecule agonists of the estrogen related receptor (ERR) signaling pathway from Tox21 library (AID 1224849; calls by dose curve; note: nearly all actives have a fitted effect of over 15% in size); settings: ERR reporter cell line, ONE-Glo luciferase, 18 h
Procedure, shortened: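 Six hours post-seeding at 37 C/5% CO2, ERR cells receive DMSO-solubilised compounds; after 18 h at 37 C, ONE-Glo reagent is applied and luminescence recorded.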

| SMILES | Potency [1] | Potency [2] | outcome [3] | Potency [4] | Potency [5] | Potency [6] | Potency [7] | Potency [8] | Potency [9] | activity change, positive = activation ([10]; at 42.5 µM (top of the series)) | activity change, positive = activation ([10]; at 92.4 µM (top of the series)) |
| --- | --- | --- | --- | --- | --- | --- | --- | --- | --- | --- | --- |
| CCCCCCCCCCCC(=O)O | inactive | inactive | inactive | inactive | inactive | inactive | inactive | inactive |  |  |  |
| Oc1ccccc1-c1ccccc1 | inactive | inactive | inactive | inactive | inactive | inactive | inactive | inactive |  |  |  |
| C1CCC(NC2CCCCC2)CC1 | inactive | inactive | inactive | inactive | inactive | inactive | inactive | inactive |  |  |  |
| C[C@]12CCC(=O)C=C1CC[C@@H]1[C@@H]2CC[C@]2(C)C(=O)CC[C@@H]12 | inactive | 88.3 µM (active) |  | inactive | inactive | 27.1 µM (active) and inactive | inactive | inactive | 42.5 µM (active) and 54.5 µM (active) | -23.4% (inactive) | -46.4% (inactive) and -41% (inactive) |
| Nc1ccc(-c2ccc(N)cc2)cc1 | inactive |  | inactive | inactive | inactive | inactive | inactive | inactive |  |  |  |
| O=C(O)COc1ccc(Cl)cc1Cl | inactive | inactive | inactive | inactive | inactive | inactive | inactive | inactive |  |  |  |
| COP(=O)(OC)C(O)C(Cl)(Cl)Cl (configuration not stated) | inactive | inactive |  | inactive | inactive | inactive | inactive | inactive | inactive | 0.23% (inactive) | -17% (inactive) and -12.3% (inactive) |
| CCCCCCCCCCn1cc[n+](C)c1 | inactive | inactive | inactive |  | inactive |  | inactive | inactive |  |  |  |
| CC[n+]1ccccc1 | inactive | inactive | inactive | inactive and 1.26 µM (active) | inactive | inactive and 38.6 µM (active) | inactive | inactive and 34.8 µM (active) |  |  |  |
| CNC | inactive | inactive | inactive | inactive | inactive | inactive | inactive | inactive |  |  |  |
| CCCC[N+]1(C)CCCC1 | inactive | inactive | inactive | inactive | inactive | inactive | inactive | inactive and 43.9 µM (active) |  |  |  |
| Cc1cc(-c2ccc(N)c(C)c2)ccc1N | inactive |  | inactive | inactive | inactive | inactive | inactive | inactive |  |  |  |
| COP(=O)(OC)OC=C(Cl)Cl | inactive | inactive | inactive | inactive | inactive | inactive | inactive | inactive |  |  |  |
| CCCCCCCCCCCCn1cc[n+](C)c1 |  | inactive | inactive |  |  |  | inactive |  |  |  |  |
| CCCCCCn1cc[n+](C)c1 | inactive | inactive | inactive | inactive | inactive | 19.7 µM (active) [middle of 5 runs] | inactive | inactive and 35.4 µM (active) |  |  |  |
| O=P1(N(CCCl)CCCl)NCCCO1 (configuration not stated) | inactive | inactive |  | inactive | inactive | inactive | inactive | inactive | inactive | -7.16% (inactive) | -1.25% (inactive) and 0.0597% (inactive) |
| O=C(O)CC(O)(CC(=O)O)C(=O)O | inactive | inactive |  | inactive | inactive | inactive | inactive | inactive |  |  |  |
| Oc1cccc2cccnc12 | 1.1 µM (active) and inactive | 1.43 µM (active) and 3.02 µM (active) and inactive |  | inactive | inactive and 3.47 µM (active) | 20.7 µM (active) and 5.49 µM (active) and inactive | inactive | inactive and 3.09 µM (active) |  |  |  |

| SMILES | Potency [1] | Potency [2] | outcome [3] | Potency [4] | Potency [5] | Potency [6] | Potency [7] | Potency [8] | Potency [9] | activity change, positive = activation ([10]; at 42.5 µM (top of the series)) | activity change, positive = activation ([10]; at 92.4 µM (top of the series)) |
| --- | --- | --- | --- | --- | --- | --- | --- | --- | --- | --- | --- |
| O=C(O)c1ccccc1O | inactive | inactive | inactive | inactive | inactive | inactive | inactive | inactive |  |  |  |
| CN(C)[C@@H]1C(=O)C(C(N)=O)=C(O)[C@@]2(O)C(=O)C3=C(O)c4c(O)cccc4[C@@](C)(O)[C@H]3[C@H](O)[C@@H]12 | inactive |  |  | inactive | inactive | inactive | inactive | inactive |  |  |  |
| CCCCn1cc[n+](C)c1C | inactive | inactive | inactive | inactive | inactive | inactive | inactive | inactive and 22.1 µM (active) |  |  |  |
| CC(=O)[O][Hg][c]1ccccc1 | 154 nM (active) and 1.74 µM (active) and 2.68 µM (active) |  |  | 3.16 µM (active) and 5.66 µM (active) and 24.7 µM (active) | 1.72 µM (active) and 1.95 µM (active) and 1.07 µM (active) | 306 nM (active) and 977 nM (active) and 239 nM (active) | inactive | 1.93 µM (active) and 1.95 µM (active) and 1.07 µM (active) | 2.15 µM (active) and 3.44 µM (active) and 5.96 µM (active) | -71% (inactive) | -80.3% (inactive) and -73.5% (inactive) |
| CC[N+]1(C)CCCC1 | inactive | inactive | inactive | inactive | inactive | inactive and 21.9 µM (active) | inactive | inactive |  |  |  |
| N#CS | inactive | inactive |  | inactive | inactive | inactive | inactive | inactive |  |  |  |
| CCCCCCCCCCCCCCCCn1cc[n+](C)c1 | inactive and 49.4 µM (active) and 31 µM (active) | inactive | inactive |  | inactive and 49.4 µM (active) and 43.8 µM (active) |  | inactive | inactive and 39.2 µM (active) and 31 µM (active) |  |  |  |
| O=C(O)C(Cl)Cl | inactive | inactive | inactive | inactive | inactive | inactive | inactive | inactive |  |  |  |
| C=CCOC(Cn1ccnc1)c1ccc(Cl)cc1Cl (configuration not stated) | 39 µM (active) and inactive |  |  | 113 µM (active) and inactive | inactive | 21.9 µM (active) and 38.9 µM (active) | inactive | inactive |  |  |  |
| Cc1cc(Cl)ccc1OCC(=O)O | inactive | inactive | inactive | inactive | inactive | inactive | inactive | inactive |  |  |  |
| O=[N+]([O-])O | inactive | inactive | inactive | inactive | inactive | inactive | inactive | inactive |  |  |  |
| CCC(=O)C(CC(C)N(C)C)(c1ccccc1)c1ccccc1 (configuration not stated) | inactive | inactive | inactive | inactive | inactive | 24.4 µM (active) | inactive | inactive |  |  |  |
| CCCCCC[n+]1ccccc1 | inactive | inactive | inactive | inactive | inactive |  | inactive | inactive |  |  |  |
| COc1ccc(N)cc1 | inactive | 99.1 µM (active) and 89.8 µM (active) | inactive | inactive | inactive | inactive | inactive | inactive |  |  |  |
| Nc1ccc(-c2ccc(N)c(Cl)c2)cc1Cl | inactive |  | inactive | 101 µM (active) | inactive and 49 µM (active) | 12.4 µM (active) and 18.2 µM (active) and 21.9 µM (active) | inactive and 38.9 µM (active) | inactive and 54.9 µM (active) |  |  |  |
| C[N+](C)(C)Cc1ccccc1 | inactive | inactive | inactive | inactive | inactive | inactive | inactive | inactive |  |  |  |
| Nc1ccccc1 | inactive | inactive | inactive | inactive | inactive | inactive | inactive | inactive |  |  |  |

From PubChem BioAssay (Tox21)
